Results published in PubChem BioAssay (NCATS).
Values joined by “and” are separate entries in the source; they are usually repeats but may differ in a detail not shown here. Identical values can stand only once. Inconclusive results are not listed. Active and inactive are the calls of the source. Calls come from the whole dose curve; as a rule, active = well fitted curve in the direction sought with a large enough effect; inconclusive = small, poorly fitted or top-dose-only effect, or another doubt; inactive = no such curve, though single readings can be large; an effect the other way counts as inactive or inconclusive.

Tests used:
[1] = target: Cytochrome P450 3A7 (Homo sapiens) (UniProt P24462); test: Cytochrome P450 family 3 subfamily A member 7 (CYP3A7) small molecule antagonists: luciferase biochemical qHTS assay (AID 1963596); note: nearly all actives have a fitted effect of over 40% in size
Chain of Cytochrome P450 3A7 (Homo sapiens) (P24462 whole entry, looked up): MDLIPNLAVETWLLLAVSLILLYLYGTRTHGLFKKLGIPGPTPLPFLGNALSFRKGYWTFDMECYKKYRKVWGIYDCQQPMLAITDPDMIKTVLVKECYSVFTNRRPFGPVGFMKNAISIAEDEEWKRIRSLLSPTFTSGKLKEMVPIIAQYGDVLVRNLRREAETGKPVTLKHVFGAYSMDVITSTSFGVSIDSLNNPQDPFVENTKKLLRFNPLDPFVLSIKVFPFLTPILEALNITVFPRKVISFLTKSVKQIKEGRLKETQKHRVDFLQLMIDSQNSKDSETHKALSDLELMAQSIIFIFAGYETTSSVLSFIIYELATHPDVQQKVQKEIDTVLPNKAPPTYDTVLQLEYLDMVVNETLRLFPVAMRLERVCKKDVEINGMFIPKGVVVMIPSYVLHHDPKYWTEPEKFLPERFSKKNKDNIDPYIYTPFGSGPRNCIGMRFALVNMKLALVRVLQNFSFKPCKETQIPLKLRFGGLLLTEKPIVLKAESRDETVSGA
Procedure, shortened: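 Biochemical CYP3A7 activity measured with P450-Glo system: luciferin formed from proluciferin substrate in NADPH-driven reaction (1 h, room temperature) after 10 min compound preincubation. Signal in relative luminescence units.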

[2] = Viability qHTS for spleen associated tyrosine kinase inhibitor (SYKi) naive MV4-11 cells (AID 1963823); note: nearly all actives have a fitted effect of over 40% in size
Procedure, shortened: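 Seeding of 500 SYKi-naive MV4-11 cells per well onto pre-dispensed compounds preceded a 72 hr incubation at 37 C. Luminescent CellTiter-Glo signal, read after 10 min at room temperature, reflected viable cells.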

[3] = Viability qHTS for spleen associated tyrosine kinase inhibitor (SYKi) drug resistant MV4-11 cells (AID 1963824); note: nearly all actives have a fitted effect of over 35% in size
Procedure, shortened: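 SYK inhibitor-resistant MV4-11 AML cells, 500 per well, added to predispensed compounds and incubated 72 hr at 37 C, 5% CO2. Viability measured by CellTiter-Glo luminescence after 10 min at room temperature.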

[4] = Quantitative highthroughput screen to assess conditional lethalithy of NOMO1 cells grown in RPMI1640 with untreated serum (RPMI+s) (AID 1963876); note: nearly all actives have a fitted effect of over 35% in size;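 for Viability: 100% = DMSO wells and 0% = empty wells without cells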
Procedure, shortened: (§1)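 Each medium arm—HPLM with 10% dialyzed FBS, or RPMI1640 with 5 mM glucose and 10% untreated or dialyzed FBS—was screened against an 11-point, 3-fold compound titration for 48 h at 37 °C, with CellTiter-Glo luminescence as endpoint.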

[5] = Quantitative highthroughput screen to assess conditional lethalithy of NOMO1 cells grown in RPMI1640 with dialyzed fetal bovine serum (RPMI+ds) (AID 1963877); note: nearly all actives have a fitted effect of over 30% in size;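 for Viability: series mostly up to about 46 µM; 100% = DMSO control wells and 0% = empty wells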
Procedure, shortened: as §1

[6] = Quantitative highthroughput screen to assess conditional lethalithy of NOMO1 cells grown in Human Plasma-Like Medium with dialyzed fetal bovine serum (HPLM+ds) (AID 1963878); note: nearly all actives have a fitted effect of over 35% in size;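 for Viability: 100% = DMSO wells and 0% = empty wells on each plate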
Procedure, shortened: as §1

[7] = Quantitative highthroughput screen to assess conditional lethalithy of P12 Ichikawa cells grown in Human Plasma-Like Medium with dialyzed fetal bovine serum (HPLM+ds) (AID 1963879); details: Potency: viability; note: nearly all actives have a fitted effect of over 35% in size; for Viability: series mostly up to about 46 µM
Procedure, shortened: as §1

[8] = Quantitative highthroughput screen to assess conditional lethalithy of P12 Ichikawa cells grown in RPMI1640 with dialyzed fetal bovine serum (RPMI+ds) (AID 1963880); details: Potency: P12-Ichikawa viability; note: nearly all actives have a fitted effect of over 35% in size;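 for Viability: 100% = DMSO wells and 0% = empty wells on each plate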
Procedure, shortened: as §1

[9] = Quantitative highthroughput screen to assess conditional lethalithy of SEM cells grown in Human Plasma-Like Medium with dialyzed fetal bovine serum (HPLM+ds) (AID 1963882); note: nearly all actives have a fitted effect of over 35% in size; for Viability: series mostly up to about 46 µM
Procedure, shortened: as §1

[10] = Quantitative highthroughput screen to assess conditional lethalithy of SEM cells grown in RPMI1640 with unreated serum (RPMI+s) (AID 1963883); note: nearly all actives have a fitted effect of over 35% in size;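 for Viability: 100% = DMSO wells and 0% = empty wells without cells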
Procedure, shortened: as §1

[11] = Cellular viability qHTS for adrenocortical cancer (ACC) cell line SW-13 (AID 1963989); details: SW-13 ACC cells viability, CellTiter-Glo, 48 h; activity (max response): active compounds read low; note: nearly all actives have a fitted effect of over 65% in size;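 for activity (max response): cells grown in serum-free medium with ITS supplement; % is set by controls: 0 for no effect and ±100 for the full control effect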
Procedure, shortened: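 Here, serum-free SW-13 cultures were dosed up to 46 uM. Following 48 h, ATP-dependent luminescence (CellTiter-Glo) reported viable cells, and logistic modeling produced IC50 values.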

[12] = Cellular viability qHTS for adrenocortical cancer (ACC) cell line NCI-H295R (AID 1963990); note: nearly all actives have a fitted effect of over 60% in size
Procedure, shortened: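 Viability of NCI-H295R after 48 h of treatment (final up to 46 uM) measured through cellular ATP luminescence.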

[13] = Quantitative highthroughput screen to assess conditional lethalithy of P12 Ichikawa cells grown in RPMI1640 with untreated serum (RPMI+s) (AID 1963881); details: Potency: viability; note: nearly all actives have a fitted effect of over 35% in size;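 for Viability: series mostly up to about 46 µM; 100% = DMSO wells and 0% = empty wells without cells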
Procedure, shortened: as §1

[14] = Quantitative highthroughput screen to assess conditional lethalithy of SEM cells grown in RPMI1640 with dialyzed fetal bovine serum (RPMI+ds) (AID 1963884); note: nearly all actives have a fitted effect of over 35% in size;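 for Viability: series mostly up to about 46 µM; 100% = DMSO control wells and 0% = empty wells without cells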
Procedure, shortened: as §1
Potency is the fitted concentration of half-maximal effect.

O=C(O)c1cc(=O)c2c(OCC(O)COc3cccc4oc(C(=O)O)cc(=O)c34)cccc2o1
inactive: Potency [1] | Potency [2] | Potency [3] | Potency [4] | Potency [5] | Potency [6] | Potency [7] | Potency [8] | Potency [9] | Potency [10] | activity (max response) [11] 10.3% and -0.0262% | Potency [12]

NC(=O)c1cnccn1
inactive: Potency [1] | Potency [2] | Potency [3] | Potency [4] | Potency [6] | Potency [8] | Potency [13] | Potency [9] | Potency [10] | Potency [14] | activity (max response) [11] 14.3% and 8.02% | Potency [12]

Cc1cn([C@H]2C[C@H](N=[N+]=[N-])[C@@H](CO)O2)c(=O)[nH]c1=O
inactive: Potency [1] | Potency [2] | Potency [3] | Potency [9] | Potency [10] | activity (max response) [11] -7.12% | Potency [12]
active: Potency [4] 1.32 µM | Potency [5] 1.87 µM | Potency [7] 10.5 µM

Cc1cn([C@H]2C=C[C@@H](CO)O2)c(=O)[nH]c1=O
inactive: Potency [1] | Potency [2] | Potency [3] | Potency [4] | Potency [6] | Potency [7] | Potency [8] | Potency [13] | Potency [9] | Potency [10] | Potency [12]

O=c1oc2c(O)c(O)cc3c(=O)oc4c(O)c(O)cc1c4c23
inactive: Potency [1] | Potency [2] | Potency [3] | Potency [4] | Potency [5] | Potency [8] | Potency [13] | Potency [10] | Potency [14] | activity (max response) [11] 9.27% and 2.22% | Potency [12]

Cc1nnc(NS(=O)(=O)c2ccc(N)cc2)s1
active: Potency [4] 9.35 µM | Potency [5] 5.26 µM | Potency [7] 7.43 µM | Potency [8] 13.2 µM | Potency [13] 8.33 µM | Potency [10] 9.35 µM
inactive: Potency [1] | Potency [2] | Potency [3] | Potency [9] | Potency [14] | activity (max response) [11] -2.08% and -2.89%

NC(=O)c1cccc2cn(-c3ccc([C@@H]4CCCNC4)cc3)nc12
inactive: Potency [1] | Potency [4] | Potency [5] | Potency [12]
active: Potency [2] 9.2 µM and 14.8 µM | Potency [3] 10.3 µM and 16.6 µM

CCOC(=O)c1ncn2c1CN(C)C(=O)c1cc(F)ccc1-2
inactive: Potency [1] | Potency [2] | Potency [3] | Potency [4] | Potency [5] | activity (max response) [11] 10.7% and 8.93% | Potency [12]
active: Potency [6] 20.9 µM | Potency [7] 3.72 µM

COc1ccc(C2(C#N)CCC(C(=O)O)CC2)cc1OC1CCCC1 (stereo not given)
inactive: Potency [1] | Potency [2] | Potency [3] | Potency [4] | Potency [5] | Potency [7] | Potency [8] | Potency [13] | Potency [9] | Potency [10] | Potency [14] | activity (max response) [11] 2.89% | Potency [12]

CCn1cc(C(=O)O)c(=O)c2cc(F)c(N3CCNCC3)cc21
inactive: Potency [1] | Potency [2] | Potency [3] | Potency [4] | Potency [5] | activity (max response) [11] -6.7% and -21.8% | Potency [12]
active: Potency [13] 3.32 µM

Cn1ccc2cc3c(cc21)CCN3C(=O)Nc1cccnc1
inactive: Potency [1] | Potency [2] | Potency [3] | Potency [4] | Potency [5] | Potency [6] | activity (max response) [11] -12.5% and 11.5% | Potency [12]

Cc1ccc(C(=O)Nc2ccc(S(=O)(=O)O)c3cc(S(=O)(=O)O)cc(S(=O)(=O)O)c23)cc1NC(=O)c1cccc(NC(=O)Nc2cccc(C(=O)Nc3cc(C(=O)Nc4ccc(S(=O)(=O)O)c5cc(S(=O)(=O)O)cc(S(=O)(=O)O)c45)ccc3C)c2)c1
inactive: Potency [1] | Potency [2] | Potency [3] | Potency [4] | Potency [12]
active: Potency [5] 8.33 µM | Potency [10] 4.69 µM

O=C1CSC(=O)N1C(CCc1ccncc1)COc1ccc(-c2cccc([N+](=O)[O-])c2)cc1 (stereo not given)
inactive: Potency [4] | Potency [5] | Potency [7] | Potency [8] | Potency [13] | Potency [9]
active: Potency [1] 1.34 µM | Potency [2] 7.42 µM | Potency [3] 4.17 µM

C1COC(NC(C2CC2)C2CC2)=N1
inactive: Potency [1] | Potency [2] | Potency [3] | Potency [4] | Potency [5] | Potency [6] | Potency [7] | Potency [13] | activity (max response) [11] 14.7% and 0.392% | Potency [12]

Cc1cnc(Nc2ccc(N3CCN(C)CC3)cc2)nc1Nc1cccc(S(=O)(=O)NC(C)(C)C)c1
active: Potency [2] 0.103 µM | Potency [3] 0.206 µM | Potency [4] 13.2 µM | Potency [6] 14.8 µM | Potency [7] 11.8 µM | Potency [8] 16.6 µM | Potency [13] 7.43 µM | Potency [9] 1.05 µM | Potency [10] 0.935 µM | Potency [14] 1.32 µM | Potency [11] 12.6 µM | Potency [12] 10 µM
inactive: Potency [1]

Cc1nc2n(c(=O)c1CCN1CCC(c3noc4cc(F)ccc34)CC1)CCCC2
inactive: Potency [1] | Potency [2] | Potency [3] | Potency [4] | Potency [5] | Potency [8] | Potency [13] | Potency [9] | Potency [10] | Potency [14] | activity (max response) [11] -10.2% | Potency [12]

Cc1nnc(C(=O)NC(C)(C)c2nc(C(=O)NCc3ccc(F)cc3)c(O)c(=O)n2C)o1
inactive: Potency [1] | Potency [2] | Potency [3] | Potency [4] | Potency [5] | Potency [7] | Potency [8] | Potency [13] | Potency [10] | Potency [14] | activity (max response) [11] 8% and 11.5% | Potency [12]
